Shown are actives, neighbours in structure and some others; about 6% of the full set was active somewhere.
D1 ag – human D1 receptor agonism; P21728; hit rate 1% among 360,000; activation, % at 2 µM; HEK293 T-REx D1 cells, calcium flux, agonist mode; in the data active means activation above about 30%; further: 0% is about no effect
Target sequence (P21728 whole entry, looked up): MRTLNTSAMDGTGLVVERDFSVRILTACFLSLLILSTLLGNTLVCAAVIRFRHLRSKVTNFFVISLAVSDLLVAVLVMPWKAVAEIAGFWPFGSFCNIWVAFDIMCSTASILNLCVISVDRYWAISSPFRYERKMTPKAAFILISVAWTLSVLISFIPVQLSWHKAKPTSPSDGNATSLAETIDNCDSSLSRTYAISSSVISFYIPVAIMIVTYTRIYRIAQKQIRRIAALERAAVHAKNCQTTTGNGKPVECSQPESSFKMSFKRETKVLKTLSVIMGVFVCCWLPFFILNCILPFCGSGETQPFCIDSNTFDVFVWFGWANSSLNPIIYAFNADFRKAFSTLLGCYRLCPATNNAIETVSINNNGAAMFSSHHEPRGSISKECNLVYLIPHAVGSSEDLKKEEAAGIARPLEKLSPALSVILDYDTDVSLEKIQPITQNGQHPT
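Inducible HEK293 T-REx D1 cells, force-coupled to calcium signalling, were plated at 4000 cells/well with tetracycline and held overnight at 30 C. After no-wash calcium dye loading, compound-evoked calcium rise over 180 s flagged agonists.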
DRD3 agonist – agonists of human D3 dopamine receptor | P35462 | D3R DiscoveRx beta-arrestin cells, luminescence, 90 min | max activation, % | hit rate 0.58% among 410,000; in the data active means max activation above about 30%; further: 0% is about no effect
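Cells at 1500/well, incubated overnight, then treated with pinned compounds (dopamine as control) for 90 min at 37 degrees C. DiscoveRx reagent added for 30 - 60 minutes at room temperature; luminescence read.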
D1 PAM – human D1 dopamine receptor positive modulation; hit rate 0.036% among 360,000; HEK293 TREx D1 cells, calcium flux, dopamine EC20 potentiation; potentiation, % at 10 µM; AID 504651; P21728; in the data active means potentiation above about 30%; further: 0% is about no effect
DRD3 antagonist – blocks the human D3 dopamine receptor; max response, negative = inhibition, %; D3R cells, DiscoveRx beta-arrestin luminescence, antagonist mode; hits give low values; P35462; hit rate 2.5% among 360,000; in the data active means max response below about -50%; further: on the % scale 0 is the no-effect control and ±100 the full control effect
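Cells plated overnight at 1500 cells/well, then exposed to library compounds with dopamine controls for 90 minutes at 37 degrees C. DiscoveRx reagent added for 30–60 minutes at room temperature; luminescence read, quantitative HTS format.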
D1 antagonist – blocks dopamine activation of the human D1 receptor; activity change, negative = inhibition, % at 10 µM; P21728; AID 504652; HEK293 TREx D1 cells, calcium flux, dopamine EC80; hits give low values; hit rate 3.2% among 360,000; in the data active means activity change below about -30%; further: on the % scale 0 is the no-effect control and ±100 the full control effect
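Compound effects on dopamine-evoked calcium signalling were measured in tetracycline-induced HEK293 Trex D1 cells. Dopamine at EC80 followed a 180 s compound pre-read, and fluorescence was tracked kinetically for 180 s more.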
Numbers without * were called inactive; ? = inconclusive; / = no result shown.

SMILES	D1 ag	DRD3 agonist	D1 PAM	DRD3 antagonist	D1 antagonist
c1ccc(COc2ncnc3c2ncn3CCCN2CCN(Cc3cccc4ccccc34)CC2)cc1	/	-5.3	/	-67.1*	/
Cc1ccc(-c2nc(S(=O)(=O)c3ccc(Cl)cc3)c(N3CCCCC3)o2)cc1	-1.2	-17.6	-0.4	/	7.4
CC1(C)C2CCC1(C)C(OCC[N+](C)(C)CC(=O)OC1CCCCC1)C2 (centres undefined)	0.9	-6.5	-3.1	10.0	-65.9*
N#Cc1c(Nc2ccccc2)[n+]([O-])c2ccc(Cl)cc2[n+]1[O-]	/	-23.3	/	-54.6*	/
CC(=O)N1CCC(N(CCN2CCOCC2)C(=S)Nc2ccc(C)cc2)CC1	1.5	3.9	-1.8	3.5	-2.0
CCc1ccc(S(=O)(=O)/N=C2\C=C(NS(=O)(=O)c3ccccc3)C(=O)c3ccccc32)cc1	-0.5	-12.8	-2.1	?	-19.3
CCC(C)NC(=O)Cn1nc(C(F)(F)F)c2c1CCCC2 (centres undefined)	-0.5	2.0	-8.8	1.0	-37.9*

From PubChem
